Tested on: T1, JNK3
T1 construct: gene MAPK10
Conditions: concentration: 1 μM, replicates: in singlicate; n = 1
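Note: KINOMEscan kinase panel screen.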

| Structure (SMILES) | %Inh [%] |
| --- | --- |
| COC(=O)C(Cc1ccccc1)NC(=O)NC1CCN(c2ccnc(Nc3ccc(F)cc3)n2)C1 (stereo not drawn) [GSK1379714] | 0 |
| CSc1ccc(-c2nc3n(c2-c2ccncc2)CCC3)cc1 [SKF-105561] | 59 |
| COc1ccc(Nc2nccc(N3CCC(NC(=O)c4cc5ccccc5s4)C3)n2)cc1 (stereo not drawn) [GSK1379738] | 10 |
| Cc1ccc(NC(=O)Nc2ccc(Cl)cc2)cc1-c1ccc(C(=O)Nc2ccncc2)cc1 [GSK1398472] | 1 |
| CC(C)c1ccc(O)cc1Nc1ccnc2ccc(C(F)(F)F)cc12 [GW482059] | 0 |
| COC(=O)c1cccc(NC(=O)NC2CCN(c3ccnc(Nc4ccc(F)cc4)n3)C2)c1 (stereo not drawn) [GSK1379725] | 17 |
| O=c1cc(N2CCOCC2)nc2n(Cc3ccccc3F)ccn12 [GSK2297428] | 0 |
| Cc1ccccc1-c1cc(-c2c[nH]nc2-c2ccccn2)ccn1 [GW680061] | 32 |
| COc1ccc(Nc2nccc(NCCNC(=O)Nc3cc(C)ccc3C)n2)cc1 [GSK1379899] | 0 |
| FC(F)(F)c1ccccc1-c1cc(-c2c[nH]nc2-c2ccccn2)ccn1 [GW679396] | 40 |
| Cc1ccccc1Cn1ccn2c(=O)cc(N3CCOCC3)nc12 [GSK2269905] | 1 |
| Cc1ccc(NC(=O)Nc2ccc(Cl)c(C(F)(F)F)c2)cc1-c1ccc(C(=O)Nc2ccncc2)cc1 [GSK1398470] | 0 |
| CCc1ccc(-c2ccc3c(c2)-c2n[nH]cc2S(=O)(=O)N3C)cc1 | 0 |
| CNCc1ccc2nc(NC(=O)c3ccc(C(C)(C)C)cc3)cn2c1 | 14 |
| Fc1ccc(-c2nn3cccc(F)c3c2-c2ccncc2)cc1 [GW475620] | 97.4 |
| CNc1nc(-c2ccc3c(N)n[nH]c3c2)cc(N2C[C@@H](C(=O)Nc3ccccc3)CC[C@H]2C)n1 [GSK2298859] | 3 |
| Cc1ccc(NC(=O)Nc2ccccc2F)cc1-c1ccc(C(=O)Nc2ccncc2)cc1 [GSK1398477] | 0 |
| Cc1ccc(NC(=O)c2ccc(Cl)cc2)cc1-c1ccc(C(=O)Nc2ccncc2)cc1 [GSK1398467] | 0 |

| Structure (SMILES) | %Inh [%] |
| --- | --- |
| COC(=O)C(NC(=O)NC1CCN(c2ccnc(Nc3ccc(F)cc3)n2)C1)c1ccccc1 (stereo not drawn) [GSK1379712] | 0 |
| Nc1nccc(-c2c(-c3ccc(F)cc3)ncn2C2CCN(Cc3ccccc3)CC2)n1 [SB-219980] | 95.4 |
| NS(=O)(=O)c1cccc(N/C=C2\C(=O)Nc3ccc(S(=O)(=O)Cc4c(Cl)cccc4Cl)cc32)c1 [GSK398099] | 7 |
| CN1c2ccc(-c3ccc(C(N)=O)cc3)cc2-c2[nH]ncc2S1(=O)=O | 0 |
| CNC(=O)c1ccc(C)c(-n2c(C)cc(OCc3ccc(F)cc3F)c(Br)c2=O)c1 | 100 |
| Nc1ncnc2occ(-c3ccc4c(c3)CCN4C(=O)Cc3cc(F)ccc3F)c12 [GSK2645446] | 0 |
| Cc1c(Cn2c(C)c(C)n3c(=O)cc(N4CCOCC4)nc23)cccc1C(F)(F)F [GSK2328680] | 0 |
| Cc1ccc(-c2nc(Nc3ccncc3)c3ccccc3n2)s1 [GSK189015] | 14 |
| O=C1NC(=O)C(c2ccc(Cl)cc2)=C1Nc1cccc(Cl)c1 [SB-317651] | 54 |
| Cn1cnc2c(N)ncnc21 [SKF-97623] | 0 |
| Cc1ccc(NC(=O)Nc2ccccc2)cc1-c1ccc(C(=O)Nc2ccncc2)cc1 [GSK1398471] | 8 |
| CCn1c(-c2c(N)noc2C)nc2cnccc21 [SB-737856] | 9 |
| COc1ccc(Nc2nccc(-c3ccc(NC(=O)c4cc5cc(F)ccc5[nH]4)cc3)n2)cc1 [GSK1229496] | 3 |
| Nc1cccc(-c2ccc3c(N)n[nH]c3c2)n1 [GSK2192730] | 0 |
| CS(=O)(=O)CCNCc1nc(-c2ccc3ncnc(Nc4ccc(OCc5ccccc5)c(Cl)c4)c3c2)cs1.Cl [GW582764] | 0 |
| COc1ccc(Nc2nccc(N3CCC(NC(=O)C(C)c4ccc(Cl)cc4)C3)n2)cc1 (stereo not drawn) [GSK1379735] | 0 |
| Cc1cnc(N)c(/C=C/c2cncc(C(=O)NCCc3ccc(Cl)cc3Cl)c2)c1.Cl [GSK190937] | 4 |
| O=C(Nc1n[nH]c2nc(-c3cccs3)c(Br)cc12)C1CC1 [SB-735297] | 9 |

Tested on: KIT-autoinhibited
Conditions: concentration: 1 μM, replicates: in singlicate; n = 1

| Structure (SMILES) | %Inh [%] |
| --- | --- |
| COC(=O)C(Cc1ccccc1)NC(=O)NC1CCN(c2ccnc(Nc3ccc(F)cc3)n2)C1 (stereo not drawn) [GSK1379714] | 9 |
| CSc1ccc(-c2nc3n(c2-c2ccncc2)CCC3)cc1 [SKF-105561] | 0 |
| COc1ccc(Nc2nccc(N3CCC(NC(=O)c4cc5ccccc5s4)C3)n2)cc1 (stereo not drawn) [GSK1379738] | 0 |
| Cc1ccc(NC(=O)Nc2ccc(Cl)cc2)cc1-c1ccc(C(=O)Nc2ccncc2)cc1 [GSK1398472] | 4 |
| CC(C)c1ccc(O)cc1Nc1ccnc2ccc(C(F)(F)F)cc12 [GW482059] | 0 |
| COC(=O)c1cccc(NC(=O)NC2CCN(c3ccnc(Nc4ccc(F)cc4)n3)C2)c1 (stereo not drawn) [GSK1379725] | 0 |
| O=c1cc(N2CCOCC2)nc2n(Cc3ccccc3F)ccn12 [GSK2297428] | 0 |
| Cc1ccccc1-c1cc(-c2c[nH]nc2-c2ccccn2)ccn1 [GW680061] | 0 |
| COc1ccc(Nc2nccc(NCCNC(=O)Nc3cc(C)ccc3C)n2)cc1 [GSK1379899] | 0 |
| FC(F)(F)c1ccccc1-c1cc(-c2c[nH]nc2-c2ccccn2)ccn1 [GW679396] | 0 |
| Cc1ccccc1Cn1ccn2c(=O)cc(N3CCOCC3)nc12 [GSK2269905] | 1 |
| Cc1ccc(NC(=O)Nc2ccc(Cl)c(C(F)(F)F)c2)cc1-c1ccc(C(=O)Nc2ccncc2)cc1 [GSK1398470] | 45 |
| CCc1ccc(-c2ccc3c(c2)-c2n[nH]cc2S(=O)(=O)N3C)cc1 | 0 |
| CNCc1ccc2nc(NC(=O)c3ccc(C(C)(C)C)cc3)cn2c1 | 20 |
| Fc1ccc(-c2nn3cccc(F)c3c2-c2ccncc2)cc1 [GW475620] | 0 |
| CNc1nc(-c2ccc3c(N)n[nH]c3c2)cc(N2C[C@@H](C(=O)Nc3ccccc3)CC[C@H]2C)n1 [GSK2298859] | 0 |
| Cc1ccc(NC(=O)Nc2ccccc2F)cc1-c1ccc(C(=O)Nc2ccncc2)cc1 [GSK1398477] | 5 |
| Cc1ccc(NC(=O)c2ccc(Cl)cc2)cc1-c1ccc(C(=O)Nc2ccncc2)cc1 [GSK1398467] | 0 |

| Structure (SMILES) | %Inh [%] |
| --- | --- |
| COC(=O)C(NC(=O)NC1CCN(c2ccnc(Nc3ccc(F)cc3)n2)C1)c1ccccc1 (stereo not drawn) [GSK1379712] | 5 |
| Nc1nccc(-c2c(-c3ccc(F)cc3)ncn2C2CCN(Cc3ccccc3)CC2)n1 [SB-219980] | 0 |
| NS(=O)(=O)c1cccc(N/C=C2\C(=O)Nc3ccc(S(=O)(=O)Cc4c(Cl)cccc4Cl)cc32)c1 [GSK398099] | 0 |
| CN1c2ccc(-c3ccc(C(N)=O)cc3)cc2-c2[nH]ncc2S1(=O)=O | 20 |
| CNC(=O)c1ccc(C)c(-n2c(C)cc(OCc3ccc(F)cc3F)c(Br)c2=O)c1 | 0 |
| Nc1ncnc2occ(-c3ccc4c(c3)CCN4C(=O)Cc3cc(F)ccc3F)c12 [GSK2645446] | 0 |
| Cc1c(Cn2c(C)c(C)n3c(=O)cc(N4CCOCC4)nc23)cccc1C(F)(F)F [GSK2328680] | 0 |
| Cc1ccc(-c2nc(Nc3ccncc3)c3ccccc3n2)s1 [GSK189015] | 0 |
| O=C1NC(=O)C(c2ccc(Cl)cc2)=C1Nc1cccc(Cl)c1 [SB-317651] | 15 |
| Cn1cnc2c(N)ncnc21 [SKF-97623] | 35 |
| Cc1ccc(NC(=O)Nc2ccccc2)cc1-c1ccc(C(=O)Nc2ccncc2)cc1 [GSK1398471] | 0 |
| CCn1c(-c2c(N)noc2C)nc2cnccc21 [SB-737856] | 0 |
| COc1ccc(Nc2nccc(-c3ccc(NC(=O)c4cc5cc(F)ccc5[nH]4)cc3)n2)cc1 [GSK1229496] | 0 |
| Nc1cccc(-c2ccc3c(N)n[nH]c3c2)n1 [GSK2192730] | 0 |
| CS(=O)(=O)CCNCc1nc(-c2ccc3ncnc(Nc4ccc(OCc5ccccc5)c(Cl)c4)c3c2)cs1.Cl [GW582764] | 0 |
| COc1ccc(Nc2nccc(N3CCC(NC(=O)C(C)c4ccc(Cl)cc4)C3)n2)cc1 (stereo not drawn) [GSK1379735] | 5 |
| Cc1cnc(N)c(/C=C/c2cncc(C(=O)NCCc3ccc(Cl)cc3Cl)c2)c1.Cl [GSK190937] | 0 |
| O=C(Nc1n[nH]c2nc(-c3cccs3)c(Br)cc12)C1CC1 [SB-735297] | 0 |

From publication PMC5540273 (PLoS ONE, 2017)
